Measured values taken from the supplement of paper PMC8047044.
Counter-ions that a name gives are not always drawn.

test system: Neuro-2a; assay: neurite formation score, plate-normalized to DMSO control mean 5.04 (score (0-8 scale)); higher = more or longer neurites; conditions: 1 µM
Procedure: (§1)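 Neuro-2a mouse neuroblastoma cells in PLL-coated 96-well plates were pre-treated for 1 h in DMEM(+) with each kinase inhibitor at 1 µM, then switched to serum-free DMEM(-) with inhibitor to induce neurite outgrowth and fixed about 2-3 h later. Three blinded observers scored neurite formation from 0 (no neurites) to 8 (long neurites on almost all cells).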

Compared with `O=C(c1cccc(Cl)c1F)N1CCN(Cc2cccc(Nc3nccs3)n2)CC1`, `O=C(O)[C@]1(Cc2cccc(Nc3nccs3)n2)CC[C@@H](Oc2cccc(Cl)c2F)CC1` is lower in neurite formation score: 4.14 for the first, 3.69 for the second.

First: CC1(C)CNc2cc(NC(=O)c3cccnc3NCc3ccncc3)ccc21 [Motesanib Diphosphate (AMG-706)]
Second: O=C(Nc1cccnc1)c1cc(-c2ccnc(F)c2)ccc1OCc1ccccc1
The neurite formation score of the first is higher: 4.36 for the first, 3.88 for the second.

First: CCn1nnc2c(N3CCOCC3)nc(-c3ccc(NC(=O)Nc4ccc(C(=O)N5CCN(C)CC5)cc4)cc3)nc21
Second: CCN1CCN(Cc2ccc(NC(=O)Nc3ccc(Oc4cc(NC)ncn4)cc3)cc2C(F)(F)F)CC1
The neurite formation score of the first is lower: 3.14 for the first, 4.57 for the second.

Going from `O=C(NOCC1CC1)c1ccc(F)c(F)c1Nc1ccc(I)cc1Cl` to `O=C(NOCC(O)CO)c1cc(Br)c(F)c(F)c1Nc1ccc(I)cc1F` (centres undefined), the neurite formation score rises from 3.91 to 4.57.

Compared with `C1=N/C2=N/c3ccc(OCCN4CCCC4)c(c3)COC/C=C/COCc3cccc(c3)C(=C1)N2` [Pacritinib], `Nc1cccc(-c2cc3c(Oc4cccc(O)c4)ncnc3[nH]2)c1` is lower in neurite formation score: 2.29 for the first, 1.88 for the second.

Compared with `CC(C)(C)n1nc(Cc2cccc3ccccc23)c2c(N)ncnc21`, `COc1cccc(-c2cc(=O)c3ccccc3o2)c1N` is lower in neurite formation score: 4.63 for the first, 3.57 for the second.

`COc1cc(-c2cc(-c3cccc(O)c3)cnc2N)cc(OC)c1OC` and `COc1ccc(-c2cnc3c(-c4cccc5ncccc45)cnn3c2)cc1` are the same in neurite formation score: 3.88 for the first, 3.88 for the second.

Going from `Cc1ccc(Nc2nccc(N(C)c3ccc4c(C)n(C)nc4c3)n2)cc1S(N)(=O)=O` to `Cc1ccc(C(=O)Nc2cccc(C(F)(F)F)c2)cc1Nc1nc(-c2cccnc2)nc2c1cnn2C`, the neurite formation score rises from 3.91 to 3.96.

First: Oc1ccc(-c2nc(-c3ccc(F)cc3)c(-c3ccncc3)[nH]2)cc1
Second: NC(=O)c1ccc2nc(-c3ccc(Oc4ccc(Cl)cc4)cc3)[nH]c2c1
The neurite formation score of the first is lower: 4.57 for the first, 4.63 for the second.

Going from `CN([C@@H](Cc1ccc(OS(=O)(=O)c2cccc3cnccc23)cc1)C(=O)N1CCN(c2ccccc2)CC1)S(=O)(=O)c1cccc2cnccc12` to `CCOc1ccc(Nc2ccc(/C(=C3C=C/C(=[N+](/CC)Cc4cccc(S(=O)(=O)[O-])c4)C=C/3C)c3ccc(N(CC)Cc4cccc(S(=O)(=O)O)c4)cc3C)cc2)cc1` [Brilliant Blue G], the neurite formation score rises from 2.9 to 5.21.

Compared with `COc1cc(N2CCC(N3CCN(C)CC3)CC2)ccc1Nc1ncc(Cl)c(Nc2ccccc2S(=O)(=O)C(C)C)n1`, `CCc1cc(Nc2nccc(-c3c(-c4ccc(OC)c(C(=O)Nc5c(F)cccc5F)c4)nc4ccccn34)n2)c(OC)cc1N1CCC(N2CCN(S(C)(=O)=O)CC2)CC1` is higher in neurite formation score: 2.24 for the first, 4.91 for the second.

First: Cc1nc(NC(=O)N2CCC[C@H]2C(N)=O)sc1-c1ccnc(C(C)(C)C(F)(F)F)c1
Second: CNc1nc(-c2ccc3c(N)n[nH]c3c2)cc(N2C[C@@H](C(=O)NC3CCCCC3)CC[C@H]2C)n1
The neurite formation score of the first is higher: 5.24 for the first, 4.88 for the second.

Compared with `NC(=O)c1ncn([C@@H]2O[C@H](CO)[C@@H](O)[C@H]2O)c1N`, `C[C@H]1[C@H](C)CC[C@]2(C(=O)O)CC[C@]3(C)C(=CC[C@@H]4[C@@]5(C)C[C@@H](O)[C@H](O)[C@@](C)(CO)[C@@H]5CC[C@]43C)[C@H]12` [Asiatic acid] is lower in neurite formation score: 4.57 for the first, 4.21 for the second.

Going from `COc1nccc(-c2c(-c3ccc(F)cc3)ncn2C2CCC(O)CC2)n1` (centres undefined) to `NC1(c2ccc(-c3nc4ccn5c(=O)[nH]nc5c4cc3-c3ccccc3)cc2)CCC1` [MK-2206 dihydrochloride], the neurite formation score falls from 5.36 to 4.24.

Compared with `O=C1NC(=O)[C@@H](c2cn3c4c(cccc24)CCC3)[C@@H]1c1c[nH]c2ccccc12` [Tivantinib (ARQ 197)], `O=c1cc(N2CCOCC2)oc2c(-c3cccc4c3sc3ccccc34)cccc12` is higher in neurite formation score: 0.236 for the first, 2.9 for the second.

First: COc1cc(C(=O)NC2CCN(C)CC2)c(F)cc1Nc1ncc2c(n1)N(C1CCCC1)CC(F)(F)C(=O)N2C
Second: CNC(=O)c1c(F)cccc1Nc1nc(Nc2cc3c(cc2OC)CCN3C(=O)CN(C)C)nc2[nH]ccc12
The neurite formation score of the first is higher: 5.54 for the first, 4.96 for the second.

First: Cn1cnc(-c2cc3nccc(Oc4ccc(NC(=S)NC(=O)Cc5ccccc5)cc4F)c3s2)c1
Second: CN1CCC(Nc2nc(Nc3ccc(Oc4ccccc4)cc3)c3c(=O)[nH]cc(Br)c3n2)CC1
The neurite formation score of the first is higher: 3.69 for the first, 3.29 for the second.

Going from `Nc1nc(N)c(N=O)c(OCC2CCCCC2)n1` to `O=C(Nc1cccc(Cl)c1)Nc1ncc(CCNc2ncnc3ccsc23)s1` [SNS-314 Mesylate], the neurite formation score rises from 4.57 to 4.69.

In the case of `CC1=CC(=O)C(C(C)C)=C/C1=N/OC(=O)c1ccccc1C` [Poloxin], the neurite formation score is reported as 4.02.

test system: Neuro-2a; assay: as above; conditions: 0.1 µM
Procedure: as §1, with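 “at 0.1” for “at 1”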

Going from `O=C(c1cccc(Cl)c1F)N1CCN(Cc2cccc(Nc3nccs3)n2)CC1` to `O=C(O)[C@]1(Cc2cccc(Nc3nccs3)n2)CC[C@@H](Oc2cccc(Cl)c2F)CC1`, the neurite formation score rises from 1.42 to 3.92.

Going from `CC1(C)CNc2cc(NC(=O)c3cccnc3NCc3ccncc3)ccc21` [Motesanib Diphosphate (AMG-706)] to `O=C(Nc1cccnc1)c1cc(-c2ccnc(F)c2)ccc1OCc1ccccc1`, the neurite formation score rises from 4.92 to 5.08.

First: CCn1nnc2c(N3CCOCC3)nc(-c3ccc(NC(=O)Nc4ccc(C(=O)N5CCN(C)CC5)cc4)cc3)nc21
Second: CCN1CCN(Cc2ccc(NC(=O)Nc3ccc(Oc4cc(NC)ncn4)cc3)cc2C(F)(F)F)CC1
The neurite formation score of the first is higher: 4.76 for the first, 2.04 for the second.

Compared with `O=C(NOCC1CC1)c1ccc(F)c(F)c1Nc1ccc(I)cc1Cl`, `O=C(NOCC(O)CO)c1cc(Br)c(F)c(F)c1Nc1ccc(I)cc1F` (centres undefined) is higher in neurite formation score: 4.71 for the first, 4.88 for the second.

Compared with `C1=N/C2=N/c3ccc(OCCN4CCCC4)c(c3)COC/C=C/COCc3cccc(c3)C(=C1)N2` [Pacritinib], `Nc1cccc(-c2cc3c(Oc4cccc(O)c4)ncnc3[nH]2)c1` is lower in neurite formation score: 4.92 for the first, 3.75 for the second.

Compared with `CC(C)(C)n1nc(Cc2cccc3ccccc23)c2c(N)ncnc21`, `COc1cccc(-c2cc(=O)c3ccccc3o2)c1N` is higher in neurite formation score: 4.58 for the first, 5.04 for the second.

Compared with `COc1cc(-c2cc(-c3cccc(O)c3)cnc2N)cc(OC)c1OC`, `COc1ccc(-c2cnc3c(-c4cccc5ncccc45)cnn3c2)cc1` is lower in neurite formation score: 4.08 for the first, 2.08 for the second.

Going from `Cc1ccc(Nc2nccc(N(C)c3ccc4c(C)n(C)nc4c3)n2)cc1S(N)(=O)=O` to `Cc1ccc(C(=O)Nc2cccc(C(F)(F)F)c2)cc1Nc1nc(-c2cccnc2)nc2c1cnn2C`, the neurite formation score rises from 3.71 to 4.25.

First: Oc1ccc(-c2nc(-c3ccc(F)cc3)c(-c3ccncc3)[nH]2)cc1
Second: NC(=O)c1ccc2nc(-c3ccc(Oc4ccc(Cl)cc4)cc3)[nH]c2c1
The neurite formation score of the first is lower: 4.71 for the first, 5.25 for the second.

Going from `CN([C@@H](Cc1ccc(OS(=O)(=O)c2cccc3cnccc23)cc1)C(=O)N1CCN(c2ccccc2)CC1)S(=O)(=O)c1cccc2cnccc12` to `CCOc1ccc(Nc2ccc(/C(=C3C=C/C(=[N+](/CC)Cc4cccc(S(=O)(=O)[O-])c4)C=C/3C)c3ccc(N(CC)Cc4cccc(S(=O)(=O)O)c4)cc3C)cc2)cc1` [Brilliant Blue G], the neurite formation score falls from 4.54 to 2.08.

Going from `COc1cc(N2CCC(N3CCN(C)CC3)CC2)ccc1Nc1ncc(Cl)c(Nc2ccccc2S(=O)(=O)C(C)C)n1` to `CCc1cc(Nc2nccc(-c3c(-c4ccc(OC)c(C(=O)Nc5c(F)cccc5F)c4)nc4ccccn34)n2)c(OC)cc1N1CCC(N2CCN(S(C)(=O)=O)CC2)CC1`, the neurite formation score falls from 5.54 to 4.71.

First: Cc1nc(NC(=O)N2CCC[C@H]2C(N)=O)sc1-c1ccnc(C(C)(C)C(F)(F)F)c1
Second: CNc1nc(-c2ccc3c(N)n[nH]c3c2)cc(N2C[C@@H](C(=O)NC3CCCCC3)CC[C@H]2C)n1
The neurite formation score of the first is higher: 5.21 for the first, 1.42 for the second.

Going from `NC(=O)c1ncn([C@@H]2O[C@H](CO)[C@@H](O)[C@H]2O)c1N` to `C[C@H]1[C@H](C)CC[C@]2(C(=O)O)CC[C@]3(C)C(=CC[C@@H]4[C@@]5(C)C[C@@H](O)[C@H](O)[C@@](C)(CO)[C@@H]5CC[C@]43C)[C@H]12` [Asiatic acid], the neurite formation score falls from 5.54 to 5.08.

First: COc1nccc(-c2c(-c3ccc(F)cc3)ncn2C2CCC(O)CC2)n1 (centres undefined)
Second: NC1(c2ccc(-c3nc4ccn5c(=O)[nH]nc5c4cc3-c3ccccc3)cc2)CCC1 [MK-2206 dihydrochloride]
The neurite formation score of the first is higher: 5.25 for the first, 4.71 for the second.

Going from `O=C1NC(=O)[C@@H](c2cn3c4c(cccc24)CCC3)[C@@H]1c1c[nH]c2ccccc12` [Tivantinib (ARQ 197)] to `O=c1cc(N2CCOCC2)oc2c(-c3cccc4c3sc3ccccc34)cccc12`, the neurite formation score rises from 0.876 to 4.21.

First: COc1cc(C(=O)NC2CCN(C)CC2)c(F)cc1Nc1ncc2c(n1)N(C1CCCC1)CC(F)(F)C(=O)N2C
Second: CNC(=O)c1c(F)cccc1Nc1nc(Nc2cc3c(cc2OC)CCN3C(=O)CN(C)C)nc2[nH]ccc12
The neurite formation score of the first is higher: 5.08 for the first, 4.58 for the second.

Going from `Cn1cnc(-c2cc3nccc(Oc4ccc(NC(=S)NC(=O)Cc5ccccc5)cc4F)c3s2)c1` to `CN1CCC(Nc2nc(Nc3ccc(Oc4ccccc4)cc3)c3c(=O)[nH]cc(Br)c3n2)CC1`, the neurite formation score falls from 4.92 to 4.25.

First: Nc1nc(N)c(N=O)c(OCC2CCCCC2)n1
Second: O=C(Nc1cccc(Cl)c1)Nc1ncc(CCNc2ncnc3ccsc23)s1 [SNS-314 Mesylate]
The neurite formation score of the first is higher: 4.71 for the first, 4.58 for the second.

With `CC1=CC(=O)C(C(C)C)=C/C1=N/OC(=O)c1ccccc1C` [Poloxin] the neurite formation score was 5.25.
